Assay results: PubChem BioAssay (NCI)
About 83,000 compounds went through this panel and 20% of them were active in at least one assay; those are over-represented in the sample as a whole.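 Plates (96-well) were seeded with cells, treated with compound at one concentration, and incubated for 48 hours before percent growth was determined.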 Unmarked numbers belong to inactive results. Active and inactive are the calls of the source. How the source made its calls: active means growth percent below 10; inactive means the rest.

These molecules were tested on BT-549 breast (assay: NCI-60 one-dose screen, 48 h (100 = growth as untreated, 0 = no growth, -100 = all killed)). Conditions: 10 µM.
With `CCN1CCN(Cc2ccc(C(=O)Nc3cccc(-c4cn(-c5ccc6oc(=O)ccc6c5)nn4)c3)cc2C(F)(F)F)CC1` the growth was -79.2% (active).
`CN1C(=O)N(C)C2SC(N/N=C/c3cccs3)=NC21` (stereo unspecified) showed a growth of 21.4%.
`CC(=O)Nc1ccc(-c2cn(-c3cccc(C(=O)Nc4cc(CN5CCOCC5)cc(C(F)(F)F)c4)c3)nn2)cn1` was tested, and the growth was -82.1% (active).
`Cc1cc(C)cc(Oc2cccc(-c3c(C)nnn3C3CCN(CCN(C)C)CC3)n2)c1` was tested, and the growth was 9.68% (active).
`CC1=C(c2cc(-c3ccc(Cl)cc3)c(C#N)c(N)n2)C(c2ccccc2)NC(=S)N1` (stereo unspecified) was tested, and the growth was 42.1%.
`Cc1ccc(-c2nc3ccc(C(=O)N=Nc4c(O)[nH]c5ccc(Br)cc45)cc3[nH]2)cc1` gave a growth of 138%.
With `O=C(Nc1ccc(I)cc1F)c1cc(-c2ccc(F)cc2F)ccc1O` the growth was -12.5% (active).
In the case of `CN1CCc2c(sc3ncnc(N/N=C/c4ccc5ccccc5c4)c23)C1`, the growth is reported as 71.1%.
For `COc1cc2c3c(n(CCCN4CCOCC4)c(=O)c2cc1OC)-c1nc2c(cc1C3=O)OCO2`, the growth was 4.91% (active).
Work on `Cn1c(O)c(N=Nc2nc(-c3cc4ccccc4oc3=O)cs2)c2cc(Br)ccc21` yielded a growth of 59.6%.
With `COc1ccc(CCN2C(=O)/C(=C/c3csc(C#N)n3)SC2=S)cc1OC` the growth was 24.5%.
Molecule `COc1ccc2c3nc4cc(C)c(C)cc4nc3n(CCN(C)C)c2c1` has a growth of 39.4%.
With `C=C1CCC2C3(C)COC(c4c(F)cccc4F)OC3CCC2(C)C1CC(O)C1=CCOC1=O` (stereo unspecified) the growth was -9.18% (active).
With `Cc1cccc2cc(-c3cc(-c4ccccc4)nc(=S)[nH]3)c(Cl)nc12` the growth was 53.1%.
For `COc1ccc(/C=C/C(=O)c2ccc(N3CCN(C)CC3)cc2)c(C(F)(F)F)c1`, the growth was 40.7%.
`Cc1cccc(NC(=O)CSc2nc3ccc(F)cc3c(=O)n2-c2ccc(Cl)cc2)c1C` gave a growth of 32%.
Molecule `CC1(c2ccccc2)NC(=O)N(CC(=O)Nc2ccc(C(=O)/C=C/C=C/c3ccccc3)cc2)C1=O` (stereo unspecified) has a growth of 38.9%.
For `CCOP(=O)(OCC)O[C@H]1CC[C@]2(C)[C@H]3CC[C@@H]4[C@@H]([C@](C)(O)CCC=C(C)C)CC[C@@]4(C)[C@]3(C)CC[C@H]2C1(C)C`, the growth was -14.5% (active).
For `COc1cccc(-c2ccnc(/N=C(\N)Nc3ccc(S(=O)(=O)Nc4nc(C)cc(C)n4)cc3)n2)c1`, the growth was 111%.
`COc1ccc2[nH]c(=O)c(CSc3cccc(N)c3)cc2c1` gave a growth of 75.1%.
Molecule `C/C(=N\N=C\c1ccc(Cl)c([N+](=O)[O-])c1)c1ccc2c(c1)Nc1ccccc1S2` has a growth of 58.4%.
`COc1cc(-c2nc3cc(Cl)c(Cl)cc3[nH]2)ccc1OCc1nnc(-c2ccc(Br)cc2)o1` was tested, and the growth was -73.4% (active).
With `O/N=C(\CSc1nnc(-c2c[nH]c3ccccc23)n1-c1ccccc1)c1ccc(Cl)cc1` the growth was -66.7% (active).
For `CCOc1ccc(Nc2nc3ccccc3nc2Nc2ccc(OCC)cc2)cc1`, the growth was 70.7%.

These molecules were tested on MDA-MB-435 melanoma in the same assay as above. Conditions: 10 µM.
For `O=C(Nc1cccc(C(F)(F)F)c1)c1cncc(C#Cc2cnc3cccnn23)c1`, the growth was 25.6%.
Molecule `CCOc1ccc(/C=N/NC(=O)Cn2nc(Cc3ccccc3)c3onc(C)c3c2=O)cc1` has a growth of 55.3%.
`COc1cc(/C=C/C(=O)c2ccc(C(F)(F)F)cc2)ccc1Oc1nc(Nc2ccc(F)cc2)nc(N(C)C)n1` showed a growth of 80.1%.
With `CC(=O)c1cc(C(=O)N2c3ccccc3Sc3ccccc32)n2ccc(C)cc12` the growth was 28%.
In the case of `CC1(C)CC[C@]2(C(=O)N3CCOCC3)CC[C@]3(C)C(=CC[C@@H]4[C@@]5(C)CC[C@H](NCO)C(C)(C)[C@@H]5CC[C@]43C)[C@H]2C1`, the growth is reported as -96.4% (active).
`COC[C@@H](CC(C)C)N=C1NC(=O)/C(=C/c2ccc3ncsc3c2)N1` showed a growth of 12.7%.
`CN1CCN(Cc2ccc(C(=O)Nc3cccc(Nc4ccc5c(O)cccc5n4)c3)cc2C(F)(F)F)CC1` was tested, and the growth was -91.6% (active).
In the case of `O=C(Nc1nc2ccc([N+](=O)[O-])cc2s1)Nc1ccccc1I`, the growth is reported as -7.59% (active).
For `CN1CCCN(Cc2ccc(C(=O)Nc3cccc(Nc4ccc5cc(O)ccc5n4)c3)cc2C(F)(F)F)CC1`, the growth was 37.9%.
`COc1ccc(N2N=C(c3ccc4c(c3)OCCO4)CC2c2cccc(NC(=O)CCCNS(=O)(=O)c3ccc(F)cc3)c2)cc1` (stereo unspecified) showed a growth of 69.7%.
With `CC(=O)Nc1ccc(-n2cnc3cc(-c4ccc(O)cc4)ccc32)cc1F` the growth was -25.7% (active).
With `O=C1NC(=NC2CCCCCC2)N/C1=C\c1ccc2ncoc2c1` the growth was 37.8%.
`COC1=C[C@@]23CCC(=O)N2CCc2cc4c(cc2[C@H]3[C@H]1OC(=O)C(C)(C)O)OCO4` was tested, and the growth was 98.4%.
`CCN1CCN(Cc2ccc(C(=O)Nc3cccc(-c4cn(-c5ccc6oc(=O)ccc6c5)nn4)c3)cc2C(F)(F)F)CC1` was tested, and the growth was -100% (active).
In the case of `CN1C(=O)N(C)C2SC(N/N=C/c3cccs3)=NC21` (stereo unspecified), the growth is reported as -37.6% (active).
For `CC(=O)Nc1ccc(-c2cn(-c3cccc(C(=O)Nc4cc(CN5CCOCC5)cc(C(F)(F)F)c4)c3)nn2)cn1`, the growth was -89.1% (active).
Work on `Cc1cc(C)cc(Oc2cccc(-c3c(C)nnn3C3CCN(CCN(C)C)CC3)n2)c1` yielded a growth of 20.7%.
For `CC1=C(c2cc(-c3ccc(Cl)cc3)c(C#N)c(N)n2)C(c2ccccc2)NC(=S)N1` (stereo unspecified), the growth was 25.3%.
Molecule `Cc1ccc(-c2nc3ccc(C(=O)N=Nc4c(O)[nH]c5ccc(Br)cc45)cc3[nH]2)cc1` has a growth of 57.9%.
`O=C(Nc1ccc(I)cc1F)c1cc(-c2ccc(F)cc2F)ccc1O` was tested, and the growth was 0.752% (active).
With `CN1CCc2c(sc3ncnc(N/N=C/c4ccc5ccccc5c4)c23)C1` the growth was 72.5%.
For `COc1cc2c3c(n(CCCN4CCOCC4)c(=O)c2cc1OC)-c1nc2c(cc1C3=O)OCO2`, the growth was 16.4%.
`Cn1c(O)c(N=Nc2nc(-c3cc4ccccc4oc3=O)cs2)c2cc(Br)ccc21` showed a growth of 106%.
For `COc1ccc(CCN2C(=O)/C(=C/c3csc(C#N)n3)SC2=S)cc1OC`, the growth was 23.5%.
With `COc1ccc2c3nc4cc(C)c(C)cc4nc3n(CCN(C)C)c2c1` the growth was -76.1% (active).
`C=C1CCC2C3(C)COC(c4c(F)cccc4F)OC3CCC2(C)C1CC(O)C1=CCOC1=O` (stereo unspecified) showed a growth of 40%.
`Cc1cccc2cc(-c3cc(-c4ccccc4)nc(=S)[nH]3)c(Cl)nc12` was tested, and the growth was -6.63% (active).
In the case of `COc1ccc(/C=C/C(=O)c2ccc(N3CCN(C)CC3)cc2)c(C(F)(F)F)c1`, the growth is reported as -54.9% (active).
`Cc1cccc(NC(=O)CSc2nc3ccc(F)cc3c(=O)n2-c2ccc(Cl)cc2)c1C` showed a growth of 83.4%.
In the case of `CC1(c2ccccc2)NC(=O)N(CC(=O)Nc2ccc(C(=O)/C=C/C=C/c3ccccc3)cc2)C1=O` (stereo unspecified), the growth is reported as 37.1%.
In the case of `CCOP(=O)(OCC)O[C@H]1CC[C@]2(C)[C@H]3CC[C@@H]4[C@@H]([C@](C)(O)CCC=C(C)C)CC[C@@]4(C)[C@]3(C)CC[C@H]2C1(C)C`, the growth is reported as 29.9%.
`COc1cccc(-c2ccnc(/N=C(\N)Nc3ccc(S(=O)(=O)Nc4nc(C)cc(C)n4)cc3)n2)c1` was tested, and the growth was 109%.
Molecule `COc1ccc2[nH]c(=O)c(CSc3cccc(N)c3)cc2c1` has a growth of 31.6%.
Molecule `C/C(=N\N=C\c1ccc(Cl)c([N+](=O)[O-])c1)c1ccc2c(c1)Nc1ccccc1S2` has a growth of 49.9%.
`COc1cc(-c2nc3cc(Cl)c(Cl)cc3[nH]2)ccc1OCc1nnc(-c2ccc(Br)cc2)o1` was tested, and the growth was -18.7% (active).
With `O/N=C(\CSc1nnc(-c2c[nH]c3ccccc23)n1-c1ccccc1)c1ccc(Cl)cc1` the growth was -99.8% (active).
With `CCOc1ccc(Nc2nc3ccccc3nc2Nc2ccc(OCC)cc2)cc1` the growth was 52.9%.
